Compound activity as filed in PubChem BioAssay.
Compounds with a hit are over-represented: about 18% of the library has one in this group of screens.
Gal4-VP16 FLuc = VP16 counterscreen qHTS for inhibitors of ROR gamma transcriptional activity | Drosophila S2 Gal4-VP16 UAS-luciferase, luminescence, 20 h | Potency, µM (doses to about 53.6 µM), for the others: at the highest dose activity, negative = inhibition, most hits filed as inhibitors | 3.5% of 310,000 active | AID 2546, 2010;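 also: Gal4-VP16 expression switched on by copper sulfate through the metallothionein promoter; potency is read from the fitted curve at half-maximal effect; nearly all actives have a fitted effect of over 50% in size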
DT40 TDP1 CPT = qHTS for Inhibitors of human tyrosyl-DNA phosphodiesterase 1 (TDP1): qHTS in cells in presence of CPT | Potency, µM (series often up to 46.2 µM), for inactives: top-dose activity change, negative = growth inhibition, actives largely listed as inhibitors | chicken DT40 Tdp1-/-;hTDP1 cells + 20 nM CPT, ATP luminescence, 48 h | 12% of 420,000 active; also: potency is read from the fitted curve at half-maximal effect; nearly all actives have a fitted effect of over 55% in size
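Chicken DT40 Tdp1-/- cells stably complemented with human TDP1 were seeded at 400 cells/well in medium containing 20 nM camptothecin, exposed to pin-transferred compounds, and grown at 37 °C for at least 48 hr. Viability was read as ATP luminescence.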
LDHA inh = qHTS assay for inhibitors of human lactate dehydrogenase. L-lactate dehydrogenase A chain (Homo sapiens), P00338. purified LDHA, NADH/diaphorase-resazurin fluorescence; stronger effect = lower value. activity change, % (values are at about 110 or 230 µM). 0.15% of 480,000 active; in the data active = activity change below about -30%; inconclusive = mostly about -25% to -30%;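 also: plate controls were DMSO wells for no effect and wells without enzyme for full effect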
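Resorufin fluorescence (ex540/em590), read at 0 and 20 min after diaphorase/resazurin addition, reports the NADH left after a 5 min room-temperature reaction of 2 nM human LDH5 with 0.06 mM NADH and 0.2 mM pyruvate.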
TDP1 cell noCPT = qHTS for Inhibitors of human tyrosyl-DNA phosphodiesterase 1 (TDP1): qHTS in cells in absence of CPT | Potency, µM (highest dose often 46.2 µM), for inactives: at the top dose activity change, negative = growth inhibition, usual class: inhibitors | 15% of 420,000 active | AID 686978, 2013 | DT40 Tdp1-/- hTDP1 cells, no CPT, ATP luminescence, 48 h; also: potency is read from the fitted curve at half-maximal effect; nearly all actives have a fitted effect of over 55% in size
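Stably hTDP1-transfected Tdp1-null chicken DT40 cells were treated with library compounds minus camptothecin and grown for at least 48 hr at 37 °C, after which cellular ATP was quantified by luminescence.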
IL-1B inflam inh = qHTS for Inhibitors of Inflammasome Signaling: IL-1-beta AlphaLISA Primary Screen; activity change, % at 57.5 µM; AID 743279, 2014; THP-1 LPS/ATP IL-1B secretion, AlphaLISA, 16 h; stronger effect = lower value; 4.7% of 360,000 active; in the data active = activity change below about -50%; inconclusive = mostly about -30% to -49%
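THP-1 cells pretreated 1 hr with compounds (up to 57.5 uM final), then stimulated with LPS (250 ng/mL final) plus ATP (1.25 mM final); secreted IL-1B measured by AlphaLISA after 16 hr, decreased signal indicating inhibition.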
RORg inh = qHTS for inhibitors of ROR gamma transcriptional activity. Nuclear receptor ROR-gamma (Mus musculus), P51450. Drosophila S2 Gal4-RORgamma UAS-luciferase reporter, 20 h. Potency, µM (series often up to 53.6 µM), for inactives: at the top dose activity change, negative = inhibition, hits mostly inhibitors. 5.4% of 310,000 active. AID 2551, 2010; also: potency is read from the fitted curve at half-maximal effect; nearly all actives have a fitted effect of over 60% in size
Target sequence (P51450 whole entry, looked up, the tested form may be a part): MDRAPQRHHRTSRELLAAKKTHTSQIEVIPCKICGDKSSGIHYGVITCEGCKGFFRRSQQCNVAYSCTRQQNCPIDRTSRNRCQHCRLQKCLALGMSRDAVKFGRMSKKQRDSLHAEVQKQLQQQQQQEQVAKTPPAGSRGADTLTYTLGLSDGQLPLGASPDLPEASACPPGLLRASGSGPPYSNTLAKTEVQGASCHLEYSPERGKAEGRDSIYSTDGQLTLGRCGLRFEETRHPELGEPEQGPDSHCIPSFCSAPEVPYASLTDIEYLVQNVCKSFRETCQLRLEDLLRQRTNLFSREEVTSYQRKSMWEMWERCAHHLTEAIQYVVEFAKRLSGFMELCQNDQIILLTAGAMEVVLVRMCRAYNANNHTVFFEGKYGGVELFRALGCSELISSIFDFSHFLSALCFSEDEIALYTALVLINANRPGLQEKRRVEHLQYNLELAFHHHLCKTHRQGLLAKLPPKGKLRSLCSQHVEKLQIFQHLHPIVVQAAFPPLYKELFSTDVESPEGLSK
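Luminescence from a UAS-regulated Photinus luciferase reporter in stably transfected Drosophila Schneider cells is measured; decreased signal marks ROR gamma inhibition. Fusion expression is induced by 700 uM copper sulfate for 20 hr.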
* = called active by the depositor; ? = inconclusive; / = not tested or not shown; [ ] = remark or other dose. Unless noted, calls follow the shape of the dose curve; as a rule, active = well fitted curve in the direction sought with a large enough effect; inconclusive = small, poorly fitted or top-dose-only effect, or another doubt; inactive = no such curve, though single readings can be large; an effect the other way counts as inactive or inconclusive. Unless noted, % is scaled to controls: 0 for no effect and ±100 for the full control effect.

SMILES	Gal4-VP16 FLuc	DT40 TDP1 CPT	LDHA inh	TDP1 cell noCPT	IL-1B inflam inh	RORg inh
COc1ccc2nc(SCC(=O)Nc3ccccc3)[nH]c2c1	-9.2%	?	-1.0	-12.6%	-20.7	22.1%
COc1ccc(Nc2nc(N3CCN(c4ccccc4)CC3)c3cnn(C)c3n2)c(OC)c1	/	/	2.2	/	/	/
COCCNC(=S)N/N=C/c1ccc(-c2ccc([N+](=O)[O-])cc2)o1	10µM*	?	-0.9	-29.7%	15.8	4.47µM*
COc1ccc(NC(=O)/C=C/c2ccc(OC)c(OC)c2)cn1	-6.7%	-20.8%	-12.7	?	-8.2	18.0%
Cc1ccc(C)c(N2CCN(C(=O)c3ccc(N4CCOCC4)c([N+](=O)[O-])c3)CC2)c1	-8.1%	?	-5.5	16.4µM*	-51.0*	21.7%
Cc1ccc(C(=O)/C=C/c2ccc(-c3ccc(C)cc3)o2)cc1	?	5.17µM*	3.9	5.17µM*	-13.8	37.2%
Cc1ccc(CNC(=O)C2CC(c3cccc(F)c3)=NO2)cc1 (stereo not given)	-12.3%	0.0%	0.0	-11.6%	12.1	18.8%
COc1ccc(C)cc1CCNC(=O)CCc1c(C)nn(C)c1C	/	/	3.7	/	/	/
Cc1ccc(-c2nnn(CC(=O)N(c3cccc(F)c3)C(C(=O)NC3CCCC3)c3ccncc3)n2)o1 (stereo not given)	3.3%	4.6%	-8.6	-11.3%	-0.8	-30.3%
Cc1ccc(CNCc2ccc(C(=O)O)cc2)s1	/	/	0.9	/	/	/
COc1cccc(C(=O)Nc2ccc(N3CCN(C(=O)c4cccs4)CC3)cc2)c1	3.4%	2.31µM*	-8.7	4.61µM*	-87.1*	1.4%
CC(C)C(NS(C)(=O)=O)C(=O)Nc1cccc(Cl)c1 (stereo not given)	/	/	-3.5	/	/	/
CCOc1cccc(/C=N/Nc2ccc(S(=O)(=O)N(CC)CC)cn2)c1O	3.16µM*	0.164µM*	-3.4	0.581µM*	51.6	1µM*
Cc1ccc(-c2nc3ccc(Br)cn3c2Cc2ccsc2)cc1	/	14.6µM*	0.4	23.1µM*	0.0	/
[NH-]c1ncnc2c1N=C[N+]2=CC=CCO	12.4%	2.59µM*	-2.1	4.11µM*	10.2	2.5%
Cc1ccsc1/C=N/NC(=O)c1nnn(-c2nonc2N)c1CN(C)c1ccccc1	3.16µM*	?	-1.8	?	-11.3	3.98µM*
CCCCCC/C=N/NC(=O)Cc1cccc2ccccc12	/	/	-7.9	/	/	/
COc1ccc(Nc2cc(C)c3ccc(O)cc3n2)cc1	?	23.1µM*	-0.3	16.4µM*	-50.2*	?
COc1ccc(-c2nsc(NC(=O)c3cccc(OC)c3)n2)cc1	/	?	5.7	20.6µM*	/	/
O=C(NCc1ccccc1)C(C1CC1)n1c(=O)c(-c2ccco2)nc2ccccc21 (stereo not given)	/	13µM*	-1.8	16.4µM*	22.7	/
CC/C(=C/c1ccccc1)c1cccc2[nH]c3c(OC)cccc3c12	-3.6%	20.6µM*	11.2	?	4.0	17.8%
CC(=O)c1nn(-c2cccc(Br)c2)cc1C(=O)c1ccco1	-2.3%	0.2%	-6.1	-12.9%	-5.2	12.7%
O=C(Cc1c(Cl)cccc1Cl)N1CCN(c2ccccc2O)CC1	/	/	10.0	/	/	/
CCN(CC)CCN(Cc1cc2cc3c(cc2[nH]c1=O)OCCO3)C(=S)NCC(C)C	-0.1%	?	-3.0	?	-61.9*	27.2%
Cc1cc(NC(=O)COC(=O)CSc2nc3cc(Cl)ccc3n2Cc2ccccc2)no1	-0.3%	-5.1%	-5.2	-26.3%	41.5	?
